Source: the supplement of paper PMC10849652
Of roughly 7,900 targets only a part is listed; those with a hit were picked by preference. About 0.6% of all pairs of compound and target were hits.

How the values were obtained:
Test in all cases: log2 fold change, soluble protein after heating vs DMSO (PISA); higher = thermal stabilisation; K562 cells, 10 uM, 30 min; active = over 0.2 and 3.5 SD of the protein, either way, in both replicates (recomputed)
[1] = compound: C1=CC=C(C=C1)[C@H](COC2=CC3=C(C=C2)NC(=O)N3)NC(=O)C4=CC=CN(C4=O)CC5=CC(=C(C=C5)F)F
Summary of the method: (§1)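 For each measurement, 10 μM compound was applied for 30 min to K562 cells at 2×10^6 cells/mL. Aliquots were heated for 3 min across 48°C-58°C, pooled, and extracted in PBS with 0.5% NP-40 at 4°C; the supernatant after 21,000xg for 90 min was soluble protein. This was quantified by TMTpro 16plex LC-MS/MS with channel sums equalised, and thermal stability was reported relative to control samples from duplicates, on a log2 fold-change scale.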

[2] = compound: CC1=C(SC2=C1C(=N[C@H](C3=NN=C(N32)C)CC(=O)N)C4=CC=C(C=C4)Cl)C
Summary of the method: as §1

[3] = compound: CC1=C2C(=CC=C1)N=C(N(C2=O)C3=CC=CC=C3C)CN4C=NC5=C(N=CN=C54)N
Summary of the method: as §1

[4] = compound: Cc1sc2c(c1C)C(c1ccc(Cl)cc1)=N[C@@H](CC(=O)OC(C)(C)C)c1nnc(C)n1-2
Summary of the method: as §1

[5] = compound: c1ccc([C@@H]2C[C@H]2NC2CCNCC2)cc1
Summary of the method: as §1

Measured: log2 fold change

TNFRSF8 (UniProt P28908)
inactive: [1] 0.012 | [2] 0.053 | [3] 0.036 | [4] -0.04 | [5] 0.021

TMEM9B (UniProt Q9NQ34)
inactive: [1] 0.043 | [2] 0.074 | [3] 0.093 | [4] -0.041 | [5] -0.011

TP53BP1 isoform 2 (UniProt Q12888)
Chain of UniProt Q12888 (Q12888 whole entry, looked up): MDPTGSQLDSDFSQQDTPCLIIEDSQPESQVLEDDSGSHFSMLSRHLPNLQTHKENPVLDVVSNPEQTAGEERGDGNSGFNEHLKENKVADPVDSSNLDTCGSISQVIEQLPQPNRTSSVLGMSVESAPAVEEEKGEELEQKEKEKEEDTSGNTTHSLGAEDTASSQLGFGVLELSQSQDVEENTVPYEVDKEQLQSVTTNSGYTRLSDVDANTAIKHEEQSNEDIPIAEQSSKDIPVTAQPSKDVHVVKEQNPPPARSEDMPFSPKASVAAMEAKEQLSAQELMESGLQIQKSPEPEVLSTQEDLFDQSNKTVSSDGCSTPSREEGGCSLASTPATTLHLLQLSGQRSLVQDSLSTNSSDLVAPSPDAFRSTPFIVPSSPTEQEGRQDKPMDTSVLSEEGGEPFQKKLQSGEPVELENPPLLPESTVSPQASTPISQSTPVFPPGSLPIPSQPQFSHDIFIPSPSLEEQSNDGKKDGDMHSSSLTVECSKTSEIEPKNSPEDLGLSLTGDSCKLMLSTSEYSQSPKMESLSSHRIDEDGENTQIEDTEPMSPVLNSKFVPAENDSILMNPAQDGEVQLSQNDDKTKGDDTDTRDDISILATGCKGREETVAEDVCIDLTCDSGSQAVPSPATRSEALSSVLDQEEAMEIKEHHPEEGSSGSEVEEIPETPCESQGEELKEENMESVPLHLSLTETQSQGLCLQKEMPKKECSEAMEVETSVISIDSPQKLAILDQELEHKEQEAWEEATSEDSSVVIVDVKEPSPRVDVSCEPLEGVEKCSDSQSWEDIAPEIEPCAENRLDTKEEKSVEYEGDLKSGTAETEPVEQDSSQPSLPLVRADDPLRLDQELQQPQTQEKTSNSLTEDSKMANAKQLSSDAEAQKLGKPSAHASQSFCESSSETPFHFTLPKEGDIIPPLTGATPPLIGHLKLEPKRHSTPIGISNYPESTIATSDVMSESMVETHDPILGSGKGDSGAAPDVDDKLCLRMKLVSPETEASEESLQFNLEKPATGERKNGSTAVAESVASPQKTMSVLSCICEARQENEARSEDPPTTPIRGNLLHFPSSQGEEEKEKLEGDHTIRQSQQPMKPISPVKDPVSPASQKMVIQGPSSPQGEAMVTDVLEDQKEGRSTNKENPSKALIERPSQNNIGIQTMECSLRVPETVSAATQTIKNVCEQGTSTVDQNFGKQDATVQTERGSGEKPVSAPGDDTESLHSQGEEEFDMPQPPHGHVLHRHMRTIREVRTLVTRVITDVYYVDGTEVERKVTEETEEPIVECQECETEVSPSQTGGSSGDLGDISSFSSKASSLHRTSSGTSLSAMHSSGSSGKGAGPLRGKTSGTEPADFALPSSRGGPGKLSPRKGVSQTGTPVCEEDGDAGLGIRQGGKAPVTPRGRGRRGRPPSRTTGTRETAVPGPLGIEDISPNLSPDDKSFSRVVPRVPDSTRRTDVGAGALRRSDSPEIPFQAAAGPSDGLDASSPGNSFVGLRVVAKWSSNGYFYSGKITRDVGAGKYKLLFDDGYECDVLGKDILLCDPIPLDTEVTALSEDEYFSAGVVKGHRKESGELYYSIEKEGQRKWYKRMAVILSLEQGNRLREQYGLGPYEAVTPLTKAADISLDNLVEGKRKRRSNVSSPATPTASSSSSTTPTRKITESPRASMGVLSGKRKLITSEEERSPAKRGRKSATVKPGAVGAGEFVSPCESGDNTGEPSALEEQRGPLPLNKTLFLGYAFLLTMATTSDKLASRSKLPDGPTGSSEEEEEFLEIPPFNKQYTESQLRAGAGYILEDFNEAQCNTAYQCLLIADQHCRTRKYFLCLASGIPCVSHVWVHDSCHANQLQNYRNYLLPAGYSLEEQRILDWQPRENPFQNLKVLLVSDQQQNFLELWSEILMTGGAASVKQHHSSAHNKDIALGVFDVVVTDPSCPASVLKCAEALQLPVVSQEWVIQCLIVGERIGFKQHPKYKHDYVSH
inactive: [1] -0.025 | [2] -0.016 | [3] 0.025 | [4] 0.001 | [5] 0.032

TSFM (UniProt P43897)
Chain of UniProt P43897 (P43897 whole entry, looked up): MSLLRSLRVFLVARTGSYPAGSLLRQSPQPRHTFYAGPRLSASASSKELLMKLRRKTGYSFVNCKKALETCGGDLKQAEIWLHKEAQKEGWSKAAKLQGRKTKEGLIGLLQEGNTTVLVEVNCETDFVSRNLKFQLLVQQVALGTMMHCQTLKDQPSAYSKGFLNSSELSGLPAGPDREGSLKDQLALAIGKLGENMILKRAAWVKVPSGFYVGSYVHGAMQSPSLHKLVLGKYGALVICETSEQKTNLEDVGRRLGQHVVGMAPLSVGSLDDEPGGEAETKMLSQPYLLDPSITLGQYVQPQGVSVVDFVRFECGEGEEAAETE
inactive: [1] -0.17 | [2] 0.03 | [3] 0.177 | [4] -0.138 | [5] 0.012

TRAPPC13 isoform 5 (UniProt A5PLN9)
inactive: [1] -0.055 | [2] 0.154 | [3] 0.08 | [4] -0.013 | [5] -0.017

UTP4 (UniProt Q969X6)
Chain of UniProt Q969X6 (Q969X6 whole entry, looked up): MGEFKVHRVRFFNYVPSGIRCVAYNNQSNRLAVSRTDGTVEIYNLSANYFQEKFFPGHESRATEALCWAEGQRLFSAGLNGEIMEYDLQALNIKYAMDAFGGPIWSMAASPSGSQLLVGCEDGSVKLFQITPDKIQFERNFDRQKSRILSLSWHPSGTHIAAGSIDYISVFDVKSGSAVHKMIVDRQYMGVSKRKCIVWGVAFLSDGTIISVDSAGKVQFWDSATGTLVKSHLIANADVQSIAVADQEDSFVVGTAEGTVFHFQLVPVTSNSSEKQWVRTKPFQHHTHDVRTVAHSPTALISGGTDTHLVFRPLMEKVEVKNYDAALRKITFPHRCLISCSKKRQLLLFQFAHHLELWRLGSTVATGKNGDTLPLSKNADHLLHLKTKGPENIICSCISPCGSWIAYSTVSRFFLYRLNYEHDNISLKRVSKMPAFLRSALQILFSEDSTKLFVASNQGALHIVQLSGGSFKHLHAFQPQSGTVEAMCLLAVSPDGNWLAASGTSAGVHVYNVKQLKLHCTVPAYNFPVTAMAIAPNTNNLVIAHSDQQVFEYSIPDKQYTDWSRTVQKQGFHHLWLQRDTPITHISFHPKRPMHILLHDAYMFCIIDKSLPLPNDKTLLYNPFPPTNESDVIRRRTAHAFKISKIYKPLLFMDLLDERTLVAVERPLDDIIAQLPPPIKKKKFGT
inactive: [1] 0.009 | [2] 0.039 | [3] -0.044 | [4] 0.004 | [5] -0.021

VPS18 (UniProt Q9P253)
Chain of UniProt Q9P253 (Q9P253 whole entry, looked up): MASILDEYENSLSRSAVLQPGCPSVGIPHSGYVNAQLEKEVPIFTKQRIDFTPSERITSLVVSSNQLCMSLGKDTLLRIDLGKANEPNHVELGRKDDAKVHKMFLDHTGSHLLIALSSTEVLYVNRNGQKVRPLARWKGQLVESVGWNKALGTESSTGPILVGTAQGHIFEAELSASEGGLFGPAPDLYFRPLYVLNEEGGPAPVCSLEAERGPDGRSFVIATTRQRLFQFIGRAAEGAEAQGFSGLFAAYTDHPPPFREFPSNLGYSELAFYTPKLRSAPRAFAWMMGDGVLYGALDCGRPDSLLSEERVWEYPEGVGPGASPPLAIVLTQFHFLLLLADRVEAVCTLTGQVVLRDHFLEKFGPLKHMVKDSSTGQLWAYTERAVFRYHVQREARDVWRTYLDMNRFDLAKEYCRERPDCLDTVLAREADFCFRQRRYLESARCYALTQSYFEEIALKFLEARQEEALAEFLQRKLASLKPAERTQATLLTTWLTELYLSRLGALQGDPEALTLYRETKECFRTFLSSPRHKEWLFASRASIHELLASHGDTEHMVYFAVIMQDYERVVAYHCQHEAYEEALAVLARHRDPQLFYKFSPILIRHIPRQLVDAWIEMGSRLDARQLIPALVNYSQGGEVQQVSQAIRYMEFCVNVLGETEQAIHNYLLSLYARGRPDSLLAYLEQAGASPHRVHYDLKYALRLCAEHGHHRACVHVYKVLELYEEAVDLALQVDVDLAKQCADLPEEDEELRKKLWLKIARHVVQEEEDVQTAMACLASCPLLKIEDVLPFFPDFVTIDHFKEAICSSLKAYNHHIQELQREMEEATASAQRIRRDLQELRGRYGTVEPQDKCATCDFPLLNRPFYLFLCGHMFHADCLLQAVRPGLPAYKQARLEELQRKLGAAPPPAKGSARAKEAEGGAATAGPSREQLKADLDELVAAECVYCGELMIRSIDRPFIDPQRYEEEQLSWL
inactive: [1] 0.014 | [2] -0.052 | [3] -0.03 | [4] -0.03 | [5] 0.004

XRCC5 (UniProt P13010)
inactive: [1] -0.136 | [2] -0.019 | [3] 0.095 | [4] 0 | [5] -0.003

UBAP2L isoform 5 (UniProt Q14157)
Chain of UniProt Q14157 (Q14157 whole entry, looked up): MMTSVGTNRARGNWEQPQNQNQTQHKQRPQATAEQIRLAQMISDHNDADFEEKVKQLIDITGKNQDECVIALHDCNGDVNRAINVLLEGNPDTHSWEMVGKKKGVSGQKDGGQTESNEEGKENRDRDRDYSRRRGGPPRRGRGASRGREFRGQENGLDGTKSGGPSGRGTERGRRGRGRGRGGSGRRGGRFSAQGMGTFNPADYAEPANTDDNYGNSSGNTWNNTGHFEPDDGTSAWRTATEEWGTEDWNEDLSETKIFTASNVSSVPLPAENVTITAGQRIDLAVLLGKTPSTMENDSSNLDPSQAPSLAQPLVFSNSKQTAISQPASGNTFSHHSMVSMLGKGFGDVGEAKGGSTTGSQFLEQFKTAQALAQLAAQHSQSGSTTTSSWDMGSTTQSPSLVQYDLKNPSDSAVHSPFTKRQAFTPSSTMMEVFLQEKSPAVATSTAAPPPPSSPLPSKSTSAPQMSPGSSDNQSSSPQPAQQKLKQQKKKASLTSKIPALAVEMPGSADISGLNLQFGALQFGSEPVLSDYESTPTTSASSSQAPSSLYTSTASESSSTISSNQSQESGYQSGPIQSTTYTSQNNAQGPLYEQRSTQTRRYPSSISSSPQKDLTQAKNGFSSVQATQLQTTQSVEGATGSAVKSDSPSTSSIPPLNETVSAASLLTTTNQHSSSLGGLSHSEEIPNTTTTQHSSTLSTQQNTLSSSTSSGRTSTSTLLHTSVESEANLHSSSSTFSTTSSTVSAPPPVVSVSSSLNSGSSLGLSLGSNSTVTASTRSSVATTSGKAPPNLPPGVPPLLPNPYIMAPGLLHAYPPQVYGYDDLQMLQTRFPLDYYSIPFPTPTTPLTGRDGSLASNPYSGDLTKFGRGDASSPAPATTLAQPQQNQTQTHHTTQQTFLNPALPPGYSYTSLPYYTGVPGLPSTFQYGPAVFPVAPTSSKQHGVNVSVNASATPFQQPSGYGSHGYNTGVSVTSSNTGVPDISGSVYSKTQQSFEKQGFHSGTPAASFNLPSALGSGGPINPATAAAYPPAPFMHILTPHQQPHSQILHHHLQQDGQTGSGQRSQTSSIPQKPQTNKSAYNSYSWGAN
inactive: [1] 0.055 | [2] 0.036 | [3] 0 | [4] -0.016 | [5] 0.017
